Laboratory results taken from PubChem BioAssay AID1845227 (National Center for Advancing Translational Sciences (NCATS), 2023).
Results filed as inconclusive are left out. Entries that show only a call come without a potency. The source made the active and inactive calls. Calls follow the shape of the dose curve; as a rule, active = well fitted inhibition curve with a large enough effect; inconclusive = small, poorly fitted or top-dose-only effect; inactive = no such curve, though single readings can be large or run the other way.

Target: Luciferin 4-monooxygenase (Photinus pyralis) (UniProt P08659)
Assay: Confirmatory firefly luciferase (FLuc) qHTS assay for identification of artifact compounds
Settings: purified FLuc enzyme, luminescence, 5 min; series mostly up to 38.9 µM
Method in brief: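 Compounds were preincubated 15 min at room temperature with 10 uM D-luciferin and 10 uM ATP in Tris acetate pH 7.6. 10 nM Photinus pyralis luciferase was then added, and luminescence was read after 5 min.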
Potency is read from the fitted curve at half-maximal effect.

Row | SMILES | Potency
1 | Cc1ccc(Nc2c(-c3ccsc3)nc3cccc(C)n23)cc1 | inactive
2 | CC1=C(C(=O)Nc2ccc(Cl)cc2)C(c2ccccc2C)n2ncc(C(=O)Nc3ccc(C)cc3)c2N1 (stereo not given) | inactive
3 | O=C1c2ccccc2C(=O)N1c1cccc2cnccc12 | inactive
4 | Cc1c(Cl)cccc1NC(=O)c1cccc(NC(=O)N2CCSc3ncccc32)c1 | inactive
5 | Cc1ccc(NC(=O)c2sc3ncn(Cc4cccc(F)c4)c(=O)c3c2C)c(Br)c1 | inactive
6 | CCc1ccc(NC(=O)CN2C(=O)C3(SCC(=O)N3c3ccc(F)c(F)c3)c3ccccc32)cc1 (stereo not given) | inactive
7 | Cc1ccc2oc(C(=O)Nc3ccc(S(=O)(=O)N(C)c4ccccc4)cc3)cc(=O)c2c1 | inactive
8 | COc1ccc(C2Nc3ccccc3C(=O)N2CCCN(C)C)cc1COc1ccc(NC(C)=O)cc1 (stereo not given) | inactive
9 | Nc1ncnc2c1ncn2[C@@H]1O[C@H](COP(=O)(O)OP(=O)(O)OC[C@H]2OC(O)[C@H](O)[C@@H]2O)[C@@H](O)[C@H]1O (stereo not given in full) | inactive
10 | Cc1ccc(CNS(=O)(=O)c2ccc(-c3cc(C(F)(F)F)on3)s2)cc1 | inactive
11 | COc1ccc(CCNC(=O)c2c(C)oc3ncn(C)c(=O)c23)c(OC)c1 | inactive
12 | COc1ccc(C2C(C(=O)Nc3ccccc3)=C(C)Nc3c(C(=O)Nc4ccccc4)cnn32)cc1 (stereo not given) | inactive
13 | CCOc1ccccc1NC(=O)CSc1nc2c(oc3ccccc32)c(=O)n1-c1ccc(F)cc1 | inactive
14 | Cc1cccc(NC(=O)COC(=O)CCCC2=NS(=O)(=O)c3ccccc3N2)c1 | inactive
15 | CN[C@@H]1[C@@H](O[C@H]2O[C@H](CO)[C@@H](N)[C@H](O)[C@H]2O)O[C@H]2C[C@@H](N)[C@@H](O[C@H]3[C@H](O)[C@@H](O)[C@H](N)C[C@@H]3N)O[C@@H]2[C@@H]1O | inactive
16 | Cc1cccc(-c2noc(-c3cc(C(C)C)[nH]n3)n2)c1 | 6.12 µM (active)
17 | C[C@H](CCC(=O)NCCS(=O)(=O)O)C1CC[C@H]2C3CC[C@@H]4C[C@H](O)CC[C@]4(C)C3C[C@H](O)[C@]12C (stereo not given in full) | inactive
18 | CCCOc1ccc(C(=O)Nc2ccc3oc(-c4ccncc4)nc3c2)cc1 | inactive

Row | SMILES | Potency
19 | COc1ccc(NC(=O)C(C)n2nc(-c3cc(C)ccc3C)c3c(c2=O)CCCC3)cc1 (stereo not given) | inactive
20 | CC1CCN(c2nc3ccccc3nc2SCC(=O)Nc2ccccc2C(C)C)CC1 | inactive
21 | Cc1cc(NC(=O)c2cccnc2)cc(-c2nc3cc(Cl)ccc3o2)c1O | inactive
22 | CC(C)(C)C(=O)OCC(=O)[C@H]1CC[C@H]2[C@@H]3CCC4=CC(=O)CC[C@]4(C)[C@H]3CC[C@]12C | inactive
23 | O=C(Nc1ccc(Br)cc1)c1cc(-c2cccs2)nc2ccccc12 | inactive
24 | O=C(C1CCC(CNS(=O)(=O)c2cccc3cccnc23)CC1)N1CCCCC1 (stereo not given) | inactive
25 | COc1ccc(NC(=O)Cc2noc3ccc(C)cc23)cc1Cl | inactive
26 | O=S(=O)(Nc1cccc2cccnc12)c1ccccc1 | inactive
27 | Nc1nc2nc(-c3ccc(Cl)cc3)cc(C(F)(F)F)n2n1 | inactive
28 | COc1cc(=O)n2c(c1C(=O)N(C)Cc1nccs1)CCN(Cc1cc(C)cc(C)c1)CC2 | inactive
29 | Cc1ccc(OC(C)C(=O)NCC2(N3CCOCC3)CCCCC2)cc1C (stereo not given) | inactive
30 | COc1ccc(C(=O)Nc2ccc3oc(-c4cccnc4)nc3c2)cc1 | inactive
31 | CC(=O)c1ccc(NS(=O)(=O)c2ccc(-c3cc(C)no3)s2)cc1 | inactive
32 | Cn1c(=O)[nH]c2cc(-c3noc(-c4cccc(Cl)c4)n3)ccc21 | inactive
33 | O=C1C(c2ccc(F)cc2)N(CCc2ccc(Cl)cc2)C(=O)CN1C1CCCCC1 (stereo not given) | inactive
34 | O=c1oc2ccc(Br)cc2cc1-c1csc(-c2ccc(Cl)cc2)n1 | inactive
35 | COc1ccc(NC(=O)Cn2c(=O)n(CCc3ccccc3)c(=O)c3c4c(sc32)CCCC4)cc1 | inactive
